In PubChem BioAssay AID1159580 (chemical genetic matrix, 2015):
Where “and” joins values, the source holds several entries; their conditions need not be identical. Identical values can stand only once. Hit rate of the full screen: of about 5,500 compounds, about 2,000 (36%) were called active. Another 18% or so got no clear call; they are omitted. Cut-off read from the data, not from the text of the source: active = normalized growth mostly below about 0.91 (no sharp cut-off); inconclusive = no clear call, values can overlap the other calls; inactive = mostly above about 0.92. The list shows a part of the results.

Test: chemical genetic growth profiling, strain panel (AID 1159580);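 note: tested at 20 µM; growth read once vehicle control cultures reached saturation at 30 °C; 1 = growth at the plate median or of vehicle wells; lower values mean less growth of the strain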
Conditions: S. cerevisiae deletion strains, growth OD

Measured: normalized growth

C[N+](C)(C)CCOP(=O)([O-])OP(=O)(O)OC[C@H]1OC(n2ccc(N)nc2=O)[C@H](O)[C@@H]1O (some centres not stated)
inactive: locus YAL013W, strain DEP1, stronger effect = lower value 0.99 | locus YAL021C, strain ccr4, stronger effect = lower value 1 | locus YAL026C, strain drs2, stronger effect = lower value 1 | locus YAL030W, strain snc1, stronger effect = lower value 0.991 | locus YBL061C, strain skt5, stronger effect = lower value 0.983 | locus YBR009C, strain hhf1, stronger effect = lower value 1.01 | locus YBR021W, strain FUR4, stronger effect = lower value 1.01 | locus YBR023C, strain chs3, stronger effect = lower value 0.987 | locus YBR171W, strain sec66, stronger effect = lower value 0.962 | locus YBR229C, strain ROT2, stronger effect = lower value 1 | locus YBR231C, strain swc5, stronger effect = lower value 0.976 | locus YBR279W, strain paf1, stronger effect = lower value 0.992 | locus YCL011C, strain gbp2, stronger effect = lower value 0.998 | locus YCL016C, strain dcc1, stronger effect = lower value 1.01 | locus YCL029C, strain bik1, stronger effect = lower value 0.999 | locus YCL061C, strain MRC1, stronger effect = lower value 0.972 | locus YCL069W, strain vba3, stronger effect = lower value 0.975 | locus YCR088W, strain abp1, stronger effect = lower value 0.98 | locus YDL005C, strain med2, stronger effect = lower value 0.977 | locus YDL035C, strain GPR1, stronger effect = lower value 0.993 | locus YDL040C, strain nat1, stronger effect = lower value 0.979 | locus YDL074C, strain BRE1, stronger effect = lower value 0.972 | locus YDL101C, strain DUN1, stronger effect = lower value 0.999 | locus YDL134C, strain PPH21, stronger effect = lower value 1.01 | locus YDL185W, strain tfp1, stronger effect = lower value 0.992 | locus YDL192W, strain arf1, stronger effect = lower value 1.01 | locus YDR001C, strain nth1, stronger effect = lower value 0.978 | locus YDR069C, strain doa4, stronger effect = lower value 0.976 | locus YDR101C, strain arx1, stronger effect = lower value 0.989 | locus YDR137W, strain rgp1, stronger effect = lower value 0.991 | locus YDR150W, strain NUM1, stronger effect = lower value 1 | locus YDR159W, strain sac3, stronger effect = lower value 1 | locus YDR162C, strain NBP2, stronger effect = lower value 0.981 | locus YDR195W, strain ref2 0.94 | locus YDR297W, strain sur2, stronger effect = lower value 0.989 | locus YDR318W, strain mcm21, stronger effect = lower value 1.01 | locus YDR334W, strain swr1, stronger effect = lower value 0.974 | locus YDR335W, strain msn5, stronger effect = lower value 0.991 | locus YDR388W, stronger effect = lower value 1 | locus YDR392W, strain spt3, stronger effect = lower value 1.05 | locus YDR502C, strain sam2, stronger effect = lower value 0.995 | locus YEL003W, strain gim4, stronger effect = lower value 0.986 | locus YEL037C, strain rad23, stronger effect = lower value 0.976 | locus YEL061C, strain CIN8 (second series), stronger effect = lower value 0.971 | locus YEL061C, strain CIN8, stronger effect = lower value 0.996 | locus YER015W, strain faa2, stronger effect = lower value 1 | locus YER016W, strain bim1, stronger effect = lower value 0.985 | locus YER110C, stronger effect = lower value 1 | locus YER111C, strain swi4, stronger effect = lower value 0.978 | locus YER155C, strain BEM2 (second series), stronger effect = lower value 0.98 | locus YER155C, strain BEM2, stronger effect = lower value 0.995 | locus YER167W, strain BCK2, stronger effect = lower value 1.02 | locus YFR010W, strain ubp6, stronger effect = lower value 0.974 | locus YGL078C, strain dbp3, stronger effect = lower value 0.998 | locus YGL086W, strain mad1, stronger effect = lower value 1.01 | locus YGL167C, strain pmr1, stronger effect = lower value 0.973 | locus YGL173C, strain kem1, stronger effect = lower value 0.983 | locus YGL227W, strain vid30, stronger effect = lower value 0.973 | locus YGL240W, strain doc1, stronger effect = lower value 0.969 | locus YGL248W, strain PDE1, stronger effect = lower value 1.02 | locus YGL253W, strain hxk2, stronger effect = lower value 0.993 | locus YGR078C, strain PAC10, stronger effect = lower value 0.997 | locus YGR135W, strain pre9, stronger effect = lower value 0.987 | locus YGR229C, strain SMI1, stronger effect = lower value 0.98 | locus YGR252W, strain gcn5, stronger effect = lower value 1.02 | locus YHR013C, strain ard1, stronger effect = lower value 0.969 | locus YHR027C, strain rpn1, stronger effect = lower value 0.992 | locus YHR030C, strain SLT2, stronger effect = lower value 0.998 and 1 | locus YHR079C, strain IRE1 (second series), stronger effect = lower value 1.01 | locus YHR079C, strain IRE1, stronger effect = lower value 1.01 | locus YHR094C, strain hxt1, stronger effect = lower value 0.997 | locus YHR129C, strain ARP1, stronger effect = lower value 1.01 | locus YHR142W, strain chs7, stronger effect = lower value 0.98 | locus YHR200W, strain rpn10, stronger effect = lower value 1 | locus YIL066C, strain RNR3, stronger effect = lower value 0.995 | locus YIL073C, strain SPO22, stronger effect = lower value 1.06 | locus YIL125W, strain kgd1, stronger effect = lower value 1 | locus YIR030C, strain dcg1, stronger effect = lower value 0.999 | locus YJL092W, strain hpr5, stronger effect = lower value 0.974 | locus YJL095W, strain BCK1 (second series), stronger effect = lower value 0.99 | locus YJL095W, strain BCK1, stronger effect = lower value 0.987 and 0.994 | locus YJL115W, strain asf1, stronger effect = lower value 0.977 | locus YJL129C, strain trk1, stronger effect = lower value 0.99 | locus YJL134W, strain LCB3, stronger effect = lower value 1 | locus YJL154C, strain vps35, stronger effect = lower value 0.981 | locus YJL164C, strain tpk1, stronger effect = lower value 1 | locus YJL166W, strain qcr8, stronger effect = lower value 0.963 | locus YJL168C, strain set2, stronger effect = lower value 1 | locus YJL187C, strain SWE1 (second series), stronger effect = lower value 1 | locus YJL187C, strain SWE1, stronger effect = lower value 0.993 | locus YJR043C, strain POL32, stronger effect = lower value 1.02 | locus YJR066W, strain TOR1, stronger effect = lower value 0.952
